Many of the other results were omitted from the sample, so hits are more common in it than they were.
IDE exosite FP: displaces the probe from the exo-site of human IDE; P14735; purified IDE, FL-6b probe fluorescence polarization; stronger effect = lower value; z-score at 20 µM; 17,000 compounds, 6.3% hits; AID 1259349;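 active = z-score of -3 or lower, meaning strong loss of probe binding signal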;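 note: His-tagged human IDE residues 42-1019 made in E. coli with 30 nM FL-6b probe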
Active calls of the source: *.

SMILES | IDE exosite FP
Cc1ccccc1-c1ccc([C@@H]2[C@@H](CO)N3C(=O)CN(S(C)(=O)=O)C[C@@H]23)cc1 | -12.6*
O=C(NC[C@H]1N[C@H](CO)[C@@H]1c1ccc(-c2ccccc2F)cc1)c1ccccc1 | -9.99*
O=C(c1ccc2c(c1)OCO2)N1CC(=O)N2[C@H](CO)[C@@H](c3ccc(C#Cc4ccccc4)cc3)[C@@H]2C1 | 4.19
Cc1cccc(S(=O)(=O)N2CCCCN3[C@@H](CO)[C@H](c4ccc(-c5ccncc5)cc4)[C@@H]3C2)c1 | 1.62
Cc1ccccc1-c1ccc(C2[C@H]3CNC[C@@H]2N3S(=O)(=O)c2ccc(F)cc2)cc1 (some centres undefined) | 0.507
N#C[C@@H]1[C@@H](c2ccc(C#Cc3ccccc3F)cc2)[C@H](CO)N1C(=O)C1CCCCC1 | 1.43
O=C(NC[C@H]1N[C@H](CO)[C@H]1c1ccc(-c2ccccc2F)cc1)c1ccccn1 | -4.68*
Cc1ccc(CN2CC(=O)N3[C@H](CO)[C@@H](c4ccc(-c5ccccc5F)cc4)[C@@H]3C2)cc1 | -0.229
CCCNC(=O)N1[C@H](CO)[C@H](c2ccc(-c3cccc(OC)c3)cc2)[C@@H]1C#N | -1.19
COc1cccc(-c2ccc([C@H]3[C@H](CO)N4CCCCN(Cc5cncnc5)C[C@@H]34)cc2)c1 | -3.01*
COCC(=O)Nc1ccc2c(c1)C(=O)N(C)[C@@H]1CC[C@H](CC(=O)N3CCc4ccccc4C3)O[C@H]1CO2 | -1.89
O=C(Nc1cc(F)ccc1F)N1CC(=O)N2[C@H](CO)[C@H](c3ccc(-c4cccnc4)cc3)[C@H]2C1 | -4.47*
CCCC#Cc1ccc([C@@H]2[C@H](CO)N3C(=O)CN(C(=O)c4ccncc4)C[C@@H]23)cc1 | 4.12
C[C@@H]1CNC(=O)[C@H](Cc2ccc(C(F)(F)F)cc2)CCn2nncc2COC1 | 1.07
CCC(=O)N1C[C@@H](C)[C@@H](OC)CN(C)C(=O)c2cc(NC(=O)Nc3ccc(Cl)cc3)ccc2OC[C@H]1C | 0.774
O=C(Nc1ccc(F)cc1)N1CCCCN2[C@H](C1)[C@H](c1ccc(C3=CCCCC3)cc1)[C@@H]2CO | 0.603
O=S(=O)(c1ccc(F)cc1)N1CCCCN2[C@H](CO)[C@H](c3ccc(C#CC4CC4)cc3)[C@H]2C1 | 1.04
CO[C@H]1CC[C@H]2CCN(C)C(=O)CCCN(C)C(=O)c3cc(C#N)ccc3OC[C@@H]1O2 | 0.194
CO[C@@H](CN(C)S(=O)(=O)c1cn(C)cn1)[C@@H](C)CN(C(=O)Nc1ccc(C(F)(F)F)cc1)[C@@H](C)CO | 1.47
CN(C)CC(=O)N1[C@H](C#N)[C@@H](c2ccccc2-c2ccccc2F)[C@@H]1CO | -0.564
O=C(Nc1ccc2c(c1)[C@@H]1C[C@@H](CC(=O)N3CCCCC3)O[C@H](CO)[C@@H]1O2)NC1CCCCC1 | -0.181
COc1cccc(-c2ccc([C@@H]3[C@@H](CO)N4C(=O)CN(C(=O)c5ccncc5)C[C@H]34)cc2)c1 | 1.65
COc1ccccc1-c1ccccc1[C@@H]1[C@@H](CO)N(C(=O)CN(C)C)[C@H]1C#N | 0.121
O=C(c1cccnc1)N1CCCCN2[C@H](C1)[C@H](c1ccc(C#Cc3ccccn3)cc1)[C@@H]2CO | -5.46*
CCC(=O)NC[C@H]1[C@H](c2ccc(-c3cccc(F)c3)cc2)[C@@H](CO)N1C(=O)CC | 2.43
SMILES | IDE exosite FP
COc1ccc(NC(=O)N2CCCCN3[C@@H](CO)[C@@H](c4ccc(-c5ccccc5F)cc4)[C@@H]3C2)cc1 | -1.19
Cc1ccccc1-c1ccc([C@@H]2[C@@H](CO)N3CCCCN(C(=O)Nc4ccc(F)cc4)C[C@@H]23)cc1 | 0.287
C/C=C/c1ccccc1[C@@H]1[C@H](C#N)N(C(=O)c2cccnc2)[C@H]1CO | -1.02
COCC(=O)NC[C@H]1[C@H](c2ccc(C3=CCCC3)cc2)[C@H](CO)N1C(C)=O | 4.8
CO[C@H](CN(C)Cc1cc(F)ccc1F)[C@@H](C)CN([C@H](C)CO)S(=O)(=O)c1ccc(C)cc1 | 0.314
COc1ccc2c3c(n(C)c2c1)[C@@H](CO)N(C(=O)Cc1ccccc1)CC31CN(C)C1 | 1.03
C/C=C/c1ccc(C2[C@H]3CNC[C@@H]2N3S(=O)(=O)c2ccc(C)cc2)cc1 (some centres undefined) | 1.11
Cc1cccc(-c2ccc(C3[C@H]4CNC[C@@H]3N4CC3CCOCC3)cc2)c1 (some centres undefined) | 0.976
Cc1ccccc1-c1ccc([C@@H]2[C@H](CO)N3C(=O)CN(C(=O)c4ccncc4)C[C@@H]23)cc1 | -5.29*
CCCNC(=O)N1CC(=O)N2[C@H](CO)[C@H](c3ccc(C#Cc4ccccc4)cc3)[C@H]2C1 | -1.12
O=C(Nc1cc(F)ccc1F)N1CC(=O)N2[C@H](C1)[C@@H](c1ccc(-c3cccc(F)c3)cc1)[C@@H]2CO | 0.417
CC(C)CC#Cc1ccc([C@@H]2[C@@H](CO)N3C(=O)CN(S(=O)(=O)c4ccccc4)C[C@H]23)cc1 | 2.67
Cn1cnc(CCNC(=O)C[C@H]2CC[C@@H]3[C@H](COC[C@H](O)CN3C(=O)Nc3ccc(C(F)(F)F)cc3)O2)c1 | -0.243
O=C(Nc1ccccc1)N1CC(=O)N2[C@@H](CO)[C@H](c3ccc(-c4ccc(F)cc4)cc3)[C@@H]2C1 | 1.07
CN1C(=O)c2cc(NS(C)(=O)=O)ccc2OC[C@H]2O[C@H](CC(=O)N3CCOCC3)CC[C@@H]21 | -14.2*
CCCNC(=O)N1CC(=O)N2[C@H](CO)[C@H](c3ccc(C#Cc4cccc(F)c4)cc3)[C@H]2C1 | 0.546
Cc1ccccc1-c1ccc([C@@H]2[C@H]3CN(S(=O)(=O)c4cn(C)cn4)CCCCN3[C@H]2CO)cc1 | -18.5*
CCCNC(=O)N1CC2(CN(C(=O)c3cnccn3)C2)c2c([nH]c3cc(OC)ccc23)[C@H]1CO | 1.19
NCC[C@H]1CC[C@H](NC(=O)NC2CCCCC2)[C@H](CO)O1 | -1.46
O=C(Nc1ccccc1)N1CCCCN2[C@H](CO)[C@H](c3ccc(C4=CCCCC4)cc3)[C@@H]2C1 | 2.78
O=C(Nc1cccc(F)c1)N1CC(=O)N2[C@H](C1)[C@@H](c1ccc(-c3cccc(F)c3)cc1)[C@@H]2CO | -1.32
CCCNC(=O)N(C)C[C@@H]1Oc2cc(C#C[C@@H](C)O)ccc2S(=O)(=O)N([C@@H](C)CO)C[C@H]1C | -0.0982
N#C[C@H]1[C@@H](c2ccc(C#Cc3ccccc3F)cc2)[C@@H](CO)N1C(=O)C1CC1 | -3.36*
COCC(=O)NC[C@H]1N[C@H](CO)[C@@H]1c1ccc(C2=CCCCC2)cc1 | 3.26
CS(=O)(=O)N1CC(=O)N2[C@H](CO)[C@H](c3ccc(Br)cc3)[C@@H]2C1 | -0.517
SMILES | IDE exosite FP
CS(=O)(=O)N1[C@H](CO)[C@@H](c2ccc(C#Cc3cccc(F)c3)cc2)[C@@H]1C#N | -0.906
CC(=O)NC[C@@H]1[C@@H](c2ccccc2)[C@@H](CO)N1C(=O)Cc1ccncc1 | 0.189
CCC(=O)N1[C@H](CO)[C@@H](c2ccccc2)[C@@H]1CN(CC)C(=O)c1cccc(F)c1 | -1.88
O=C(NCC[C@H]1CC[C@@H](NC(=O)c2ccccc2F)[C@@H](CO)O1)c1cnccn1 | 1.32
CCCC#Cc1ccc([C@H]2[C@H](CO)N3C(=O)CN(C(=O)Nc4cccc(F)c4)C[C@@H]23)cc1 | 1.46
O=C(NC[C@H]1N[C@@H](CO)[C@H]1c1ccc(-c2ccc(F)cc2)cc1)c1ccccn1 | 5.69
O=C(Cc1ccccn1)N1CC2(C1)[C@H](c1ccccc1)[C@H](CO)N2C(=O)c1ccncc1 | -4.47*
CCC(=O)N(C[C@@H]1N[C@H](CO)[C@@H]1c1ccc(C#C[C@@H](C)O)cc1)C1CCCCC1 | 1.2
